KCNQ2 enhance: potentiators of rat KCNQ2 potassium channel | O88943 | CHO-K1 KCNQ2, FluxOR thallium flux fluorescence; hits give high values | B-score at 10 µM | 0.54% of 310,000 active | AID 2239;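 active = fluorescence ratio B-score at least 3 SD of library B-scores, with initial fluorescence B-score within 3 of them, cut at about 5.3 in these data; same plate scores as AID 2156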;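 note: B-score of peak minus minimum over baseline fluorescence ratio after K+ and Tl+ stimulus; positive B-score means potentiation of KCNQ2 with more thallium influx and brighter signal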
Target sequence (O88943 whole entry, looked up): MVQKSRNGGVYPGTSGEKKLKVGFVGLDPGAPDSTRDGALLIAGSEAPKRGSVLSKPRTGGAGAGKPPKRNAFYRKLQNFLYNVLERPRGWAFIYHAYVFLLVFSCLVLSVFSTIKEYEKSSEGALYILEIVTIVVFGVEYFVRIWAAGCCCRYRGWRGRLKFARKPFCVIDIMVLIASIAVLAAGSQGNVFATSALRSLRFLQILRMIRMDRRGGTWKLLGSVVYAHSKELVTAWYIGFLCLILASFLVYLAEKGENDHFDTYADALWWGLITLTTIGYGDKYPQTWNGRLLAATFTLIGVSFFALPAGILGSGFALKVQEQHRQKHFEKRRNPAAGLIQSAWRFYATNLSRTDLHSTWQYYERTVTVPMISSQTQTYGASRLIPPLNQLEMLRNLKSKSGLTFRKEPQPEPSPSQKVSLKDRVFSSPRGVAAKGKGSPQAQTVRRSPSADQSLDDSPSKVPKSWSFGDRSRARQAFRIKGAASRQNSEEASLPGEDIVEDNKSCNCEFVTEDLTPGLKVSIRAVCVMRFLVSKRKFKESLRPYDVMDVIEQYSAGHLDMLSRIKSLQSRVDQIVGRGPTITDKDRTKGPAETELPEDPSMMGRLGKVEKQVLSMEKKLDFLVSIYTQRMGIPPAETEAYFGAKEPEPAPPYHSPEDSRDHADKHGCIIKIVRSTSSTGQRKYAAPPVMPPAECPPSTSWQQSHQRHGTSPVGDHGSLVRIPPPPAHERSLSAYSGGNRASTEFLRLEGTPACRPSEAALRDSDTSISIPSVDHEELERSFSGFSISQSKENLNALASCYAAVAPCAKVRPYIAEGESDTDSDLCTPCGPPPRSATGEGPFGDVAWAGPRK
KCNQ2 inh: inhibitors of rat KCNQ2 potassium channel | 1.1% of 310,000 active | O88943 | B-score at 10 µM | CHO-K1 KCNQ2, FluxOR thallium flux, 20 min; hits give low values | AID 2156;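 active = fluorescence ratio B-score at most minus 3 library SDs, with starting brightness B-score within 2 library SDs, cut at about -5.5 in these data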
Kir21 confirm: confirmation of mouse Kir2.1 potassium channel inhibitors; shares compounds with KCNQ2 enhance; Kir2.1-expressing cells, FluxOR thallium flux fluorescence; hits give low values; Tl flux remaining, % of negative control (hits give low values), % at 10 µM; 41% of 2,300 active; AID 2032;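 active = Primary-screen hit whose thallium flux fell at least 3 control SD below untreated wells in both duplicates, with normal baseline fluorescence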
HEK293 ctr: alters thallium flux in parental HEK293 cells, Kir2.1 counter-screen; shares compounds with KCNQ2 enhance; FluxOR thallium flux fluorescence; 0% = unstimulated blank wells; FluxOR signal as % of negative control (100 = no effect), % at 10 µM; 19% of 2,300 active;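 active = dye signal at least 3 control SD above or below untreated wells in both duplicates, raw fluorescence within 3, either direction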;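 note: percent is based on the flux ratio of peak minus minimum fluorescence over baseline F0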
CHO-K1 Tl ctr: counter-screen for KCNQ2 potentiators: effect in parental CHO-K1 cells; 43% of 1,200 active; activity increase over 3SD of controls, % at 10 µM; shares compounds with KCNQ2 enhance; FluxOR thallium flux fluorescence; zero = vehicle mean+3SD, 100% = vehicle-minus-blank window;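 active = signal rise of at least 3 SD above the untreated control mean, in both duplicate wells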;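 note: counter screen of KCNQ2 potentiator hits so any rise reflects channel-independent effects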
KCNQ1 pot spec: tests whether KCNQ2 potentiators also act on human KCNQ1; shares compounds with KCNQ2 enhance; CHO KCNQ1 stable, FluxOR thallium flux fluorescence; beyond 3SD, as % of vehicle-control signal; activation over 3SD threshold, % at 10 µM; 28% of 1,200 active;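 active = fluorescence ratio rise of at least 3 SD of vehicle wells above their mean, in both replicate wells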
KCNQ2 pot conf: rat KCNQ2 channel potentiator confirmation; CHO-KCNQ2 cells, FluxOR thallium flux fluorescence; 68% of 1,200 active; potentiation, less the hit threshold, % at 10 µM; shares compounds with KCNQ2 enhance; AID 2287;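 active = fluorescence ratio rising 3 SD or more over the vehicle control mean in both replicates, plus primary screen hit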;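 note: peak minus minimum thallium fluorescence divided by baseline after K/Tl stimulus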
Kir2-1 sel: tests whether KCNQ2 potentiators also affect mouse Kir2.1; HEK293 Kir2.1, FluxOR thallium flux fluorescence; activity over 3SD threshold, % at 10 µM; AID 2345; 2% of 1,200 active; shares compounds with KCNQ2 enhance;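 active = fluorescence ratio rise of at least 3 SD above the vehicle-control mean, seen in both replicates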
KCNQ2 W236L MoA: KCNQ2 potentiators acting on retigabine-insensitive rat KCNQ2 W236L mutant | CHO KCNQ2-W236L, automated patch clamp current | current increase over 3SD of negative controls (%), hits give high values, % at 25 µM | 10% of 940 active | shares compounds with KCNQ2 enhance;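 active = current increase at least 3 SD of the untreated controls above them in both duplicate recordings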
Large screens that a line does not name were inactive (follow-up assays come after a bar, where shown). An excerpt weighted towards active compounds, which were near 1.6% of everything screened.

O=C(CCN1C(=O)C2C3CC(C(Br)C3Br)C2C1=O)OCC(=O)c1cccc([N+](=O)[O-])c1 (stereo not given)	none (no result: KCNQ2 enhance)
O=C1C(Cc2ccccc2)Nc2ncnc(N3CCN(c4ccccc4)CC3)c2N1Cc1ccc(Cl)cc1 (stereo not given)	none (no result: KCNQ2 enhance)
O=C(CSc1nncs1)N1c2ccccc2Sc2ccccc21	none
Cc1nc2c(n1C1CCCCC1)C(=O)c1ccccc1C2=O	none
Cc1nc2sc3c(c2c(=O)n1NC(=O)CCBr)CCCC3	KCNQ2 enhance 6.6 | Kir21 confirm inactive | HEK293 ctr inactive | CHO-K1 Tl ctr inactive | KCNQ1 pot spec inactive | KCNQ2 pot conf 11 | Kir2-1 sel inactive | KCNQ2 W236L MoA inactive
CC1=NN(C(=O)c2csc(C)c2)C(O)(C(F)(F)F)C1 (stereo not given)	none
O=C(/C(=C\c1ccccc1)c1nc2ccccc2[nH]1)c1ccc(Cl)cc1	none
COc1ccc(C(=O)N/C(=C/c2cccs2)c2nc3ccccc3[nH]2)cc1OC	none
CCCCCCCNC(=O)C1(CC2CC(c3ccc(Cl)cc3)=NO2)CCN(C(=O)OC(C)(C)C)CC1 (stereo not given)	none (no result: KCNQ2 enhance)
N#C/C(=C/c1ccc(N2CCCCCC2)o1)c1cccc(F)c1	none (no result: KCNQ2 enhance)
CC1c2ccsc2CCN1S(=O)(=O)c1cccs1 (stereo not given)	none (no result: KCNQ2 enhance) | Kir21 confirm 57% | HEK293 ctr inactive
Cc1ccc(S(=O)(=O)NCCSCc2ccccc2)cc1	none (no result: KCNQ2 enhance) | Kir21 confirm 63.5% | HEK293 ctr inactive
CCCCCCNC1=NCCS1	none
COc1ccc(C(=O)[C@@H]2CC[C@](C)(C(=O)O)C2(C)C)cc1	none (no result: KCNQ2 enhance)
CC(C)(C)c1ccc(Oc2ccc(N)cn2)cc1	KCNQ2 enhance 12 | Kir21 confirm inactive | HEK293 ctr 68% | CHO-K1 Tl ctr 65 | KCNQ1 pot spec inactive | KCNQ2 pot conf 73 | Kir2-1 sel inactive | KCNQ2 W236L MoA inactive
Cc1ccccc1CSc1nnc(-c2ccco2)n1Cc1ccco1	none (no result: KCNQ2 enhance) | Kir21 confirm 50% | HEK293 ctr inactive
CN1CCCN(Cc2nc(-c3cccc(C(F)(F)F)c3)no2)CC1	none
COc1ccc(-c2cc(C(=O)N3CCCC3)c3ccccc3n2)cc1OC	none
CC1CC(C)C[N+](=C2C=C(N3CCCC3)CC(C)(C)C2)C1 (stereo not given)	none (no result: KCNQ2 enhance) | Kir21 confirm inactive | HEK293 ctr inactive
O=C(CC12CC3CC(CC(C3)C1)C2)NCC(c1ccc(F)cc1)N1CCOCC1 (stereo not given)	KCNQ2 enhance 11.2 | Kir21 confirm inactive | HEK293 ctr inactive | CHO-K1 Tl ctr inactive | KCNQ1 pot spec inactive | KCNQ2 pot conf 35.5 | Kir2-1 sel inactive | KCNQ2 W236L MoA inactive
Cc1ccc(-c2nn(-c3ccccc3)cc2/C=N/O)cc1	KCNQ2 enhance 5.4 | Kir21 confirm inactive | HEK293 ctr inactive | CHO-K1 Tl ctr inactive | KCNQ1 pot spec inactive | KCNQ2 pot conf 15 | Kir2-1 sel inactive | KCNQ2 W236L MoA inactive
Cc1cc(C)c(OCCCNCc2ccccc2)c(Br)c1	none (no result: KCNQ2 enhance) | Kir21 confirm 11.5% | HEK293 ctr inactive
CCNC(=S)N1CCc2ccccc2C1	none
O=C(O)Cn1nnnc1SCC(=O)Nc1ccc(F)cc1F	none
COc1ccc(CNC(=O)CN2CCC(NC(=O)c3ccc(OC)cc3)CC2)cc1	none (no result: KCNQ2 enhance)
COCCNC(=O)C(=O)NNC(=O)CCc1ccccc1	none (no result: KCNQ2 enhance)
O=C(CSc1ccc(F)cc1)Nc1ccc2c(c1)C(=O)NC2=O	none
O=C(COC(=O)C1CCN(c2ccc(C(F)(F)F)cn2)CC1)NCCc1ccccc1	none
O=C(CSc1nc2ncc(Cl)cc2[nH]1)N(Cc1ccccc1)C1CCS(=O)(=O)C1 (stereo not given)	none
O=C(NCCCN1CCOCC1)NC12CC3CC(CC(C3)C1)C2	none (no result: KCNQ2 enhance)
Cc1ccc(N2NC(=O)/C(=C\c3cc4c(cc3[N+](=O)[O-])OCO4)C2=O)cc1C	none (no result: KCNQ2 enhance) | Kir21 confirm 76% | HEK293 ctr inactive
CC(C)NC(=O)COc1coc(CN2CCN(c3ccccc3F)CC2)cc1=O	none
O=C(NCCc1ccccc1)c1nc(-c2cccs2)no1	none (no result: KCNQ2 enhance)
Cc1ccc2cc(CN(Cc3ccco3)C(=O)NCc3ccccc3)c(=O)[nH]c2c1C	none (no result: KCNQ2 enhance)
Cc1ccc2nc(N3CCN(CCO)CC3)nc(-c3ccccc3)c2c1	none (no result: KCNQ2 enhance) | Kir21 confirm 47.5% | HEK293 ctr inactive
CC1(C)Oc2ccc3ccc(=O)oc3c2/C(=C/NC2CCCCC2)C1=O	none
O=C(Oc1ccc(C(=S)N2CCOCC2)cc1Cl)c1ccccc1F	none (no result: KCNQ2 enhance) | Kir21 confirm 69.0% | HEK293 ctr inactive
COc1ccc(-c2cc(-c3ccc(C)cc3)n[nH]2)c(O)c1	KCNQ2 enhance 7 | Kir21 confirm inactive | HEK293 ctr inactive | CHO-K1 Tl ctr 16 | KCNQ1 pot spec inactive | KCNQ2 pot conf inactive | Kir2-1 sel inactive
COc1ccc(S(=O)(=O)Nc2cc(C)ccc2OC)cc1C	none (no result: KCNQ2 enhance) | Kir21 confirm 77% | HEK293 ctr inactive
Cc1ccc(-c2nc3ccccc3nc2NN)cc1	none (no result: KCNQ2 enhance)
OC(CNCCc1ccc(C(F)(F)F)cc1)COC(c1ccccc1)c1ccccc1 (stereo not given)	none (no result: KCNQ2 enhance) | Kir21 confirm 51% | HEK293 ctr 68%
CCOC(=O)c1c(NC(=O)CN2CCCc3ccccc32)sc(C)c1C	none (no result: KCNQ2 enhance)
CCCCn1c(N)c(N(CCOC)C(=O)c2nn(CC)c(=O)c3ccccc23)c(=O)[nH]c1=O	none
Cc1ccccc1NC(=O)C(=O)NNC(=O)COc1ccc2ccccc2c1	KCNQ2 enhance 7 | Kir21 confirm inactive | HEK293 ctr 248% | CHO-K1 Tl ctr inactive | KCNQ1 pot spec inactive | KCNQ2 pot conf 20 | Kir2-1 sel inactive | KCNQ2 W236L MoA inactive
COc1cc(C2Sc3ccccc3NC3=C2C(=O)OC3)cc(OC)c1OC (stereo not given)	none (no result: KCNQ2 enhance)
COc1ccc(/C=N/N2CCN(c3ccccc3OC)CC2)cc1OC	none
COc1ccc(NC(=O)CN(C)C(=O)c2cn(-c3ccccc3)nc2-c2ccc(Cl)cc2)cc1	none (no result: KCNQ2 enhance)
Cc1ccc2c(C)c(C(=O)NCCN3CCCC(O)C3)oc2c1C (stereo not given)	none
CC(=O)c1cccc(OCC(O)CNCCc2ccc(Cl)cc2)c1 (stereo not given)	none

Screening results deposited in PubChem by Johns Hopkins Ion Channel Center.
